# An excerpt weighted towards active compounds, which were near 2.4% of everything screened.
# D2 PAM-1: human D2 receptor positive allosteric modulation | DiscoveRx D2 beta-arrestin cells, luminescence, 90 min; 100% = 57 uM dopamine signal | potentiation, % (test concentration not listed) | 360,000 tested, 0.23% active | AID 624464; in the data active means potentiation above about 50%; inconclusive means mostly about 30% to 49%
# Target sequence (P14416 whole entry, looked up): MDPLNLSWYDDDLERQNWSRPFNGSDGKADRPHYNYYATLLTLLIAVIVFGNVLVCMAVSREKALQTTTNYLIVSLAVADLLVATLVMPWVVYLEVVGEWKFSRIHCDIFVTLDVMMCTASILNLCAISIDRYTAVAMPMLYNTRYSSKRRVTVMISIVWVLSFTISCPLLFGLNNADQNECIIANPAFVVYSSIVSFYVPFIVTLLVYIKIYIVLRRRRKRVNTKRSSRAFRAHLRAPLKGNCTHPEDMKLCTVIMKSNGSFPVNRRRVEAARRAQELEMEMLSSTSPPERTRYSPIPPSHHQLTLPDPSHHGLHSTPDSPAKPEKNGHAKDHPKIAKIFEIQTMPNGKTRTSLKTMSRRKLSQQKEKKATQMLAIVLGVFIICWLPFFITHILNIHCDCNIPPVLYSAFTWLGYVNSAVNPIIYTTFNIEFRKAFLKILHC
#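 PathHunter D2 cells, attached overnight at 37 deg C, received compound in DMSO plus dopamine at EC20 (50 nM final) for 90 min at 37 deg C. Beta-arrestin recruitment was read as luminescence after 1 h with detection reagent at ambient temperature.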
# D2 PAM-2: positively modulates the human D2 dopamine receptor allosterically; P14416; HEK293 T-REx D2, calcium flux, EC20 dopamine potentiation; potentiation, % at 10 µM; 340,000 tested, 0.34% active;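 active means potentiation over 3 SD above the plate norm, cut at about 30% in these data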
#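 Potentiation of an EC20 dopamine calcium response is measured in a force-coupled, tetracycline-inducible Hek293 Trex D2 line. Compound-only kinetic reads over 180 s flag agonists before dopamine addition.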
# D2 ag-1: human D2 receptor agonism in beta-arrestin assay; P14416; DiscoveRx PathHunter D2 beta-arrestin, luminescence, 90 min; 100% = 57 uM dopamine signal; activation, % (concentration not given with the values); 360,000 tested, 0.084% active; in the data active means activation above about 40%; inconclusive means between about 15% and that limit
#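 Agonist mode: compounds alone added to overnight-plated D2 PathHunter cells for 90 min at 37 C, with 57 uM final dopamine (EC100) defining full response. Beta-arrestin recruitment detected by chemiluminescent reagent, read after 1 h at ambient temperature.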
# D2 ag-2: agonists of human D2 dopamine receptor; P14416; HEK293 T-REx D2 cells, calcium flux agonist mode; activation, % at 2 µM; 340,000 tested, 0.53% active;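 active means activation over 3 SD above normal in the single-dose calcium agonist read, cut at about 30% in these data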
#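 Calcium-flux readout, 1 cycle/sec over 180 s following compound pin transfer, in inducible HEK293 Trex D2 cells (force-coupled); dopamine controls included. Positive calcium responses during this window marked compounds as potential agonists.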
# D2 antag: antagonists of human D2 dopamine receptor; P14416; HEK293 TREx D2 cells, calcium flux, dopamine EC80; inhibition, % at 10 µM; 340,000 tested, 2% active; in the data active means inhibition above about 30%; inactive means below that, where a call was filed
#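 Cells plated overnight at 30 C with tetracycline; no-wash calcium dye, 30–90 min RT; 10 s baseline; compound pinned; 180 s read; EC80 dopamine added; another 180 s read.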
# Hits are given with their value; n = inactive; u = inconclusive; x = no result given; ! = not confirmed by another sample.
SMILES,D2 PAM-1,D2 PAM-2,D2 ag-1,D2 ag-2,D2 antag
O=C(CN1CCN(c2ccccn2)CC1)Nc1nc2ccccc2s1,n,n,n,n,n
CC(O)C(O)C(O)C(O)C1NCCS1 (stereo not drawn),n,n,n,n,79
CCCOc1cccc(NC(=O)c2c(-c3ccccc3Cl)noc2C)c1,x,n,x,x,x
N#Cc1c(/N=C/c2ccc(Br)s2)sc2c1CCC2,n,n,n,n,n
Cc1nn(-c2ccccc2)c(N)c1C(O)(CSc1nccn1C)C(F)(F)F (stereo not drawn),n,n,n,n,37
Cc1ccccc1NS(=O)(=O)c1ccc(Br)s1,x,n,x,n,x
CC(=O)N1c2ccc(S(=O)(=O)N(C)CC(=O)N3CCCC3)cc2CC1C (stereo not drawn),n,42,n,n,n
COC(=O)c1nn(-c2cccc(C)c2)c2nnc(Cc3ccccc3)c(=O)n12,n,n,n,n,63.1
CCCSc1nnc(Sc2nnnn2-c2ccccc2)s1,n,n,n,n,44.5
COCCN1C(=O)/C(=C/c2ccc(N3CCCC3)cc2C)SC1=S,n,n,n,37,n
CC(C)Cn1c(=S)[nH]c2cc(C(=O)O)ccc2c1=O,n,n,n,n,31
CCOC(=O)c1[nH]c2ccc(F)cc2c1NC(=O)CCN1CCOCC1,n,n,n,n,n
Cc1cccc(C(=O)NCCCNC(=O)c2cccc(C)c2)c1,n,n,n,n,n
Cc1ccc(CNC(=O)c2cc3sc(Cl)cc3n2C)cc1,x,n,x,x,x
CCOC(=O)N1CCC(NC(=O)C(Cc2ccccc2)NC(=O)c2ccco2)CC1 (stereo not drawn),n,x,n,n,n
COc1ccc(NC2=C(C(C)=O)C(c3ccc(N(C)C)cc3)C(C(C)=O)C(C)(O)C2)cc1 (stereo not drawn),50.8,n,n,n,n
COc1ccc(/C=N/NC(=O)C(=O)NCc2cccnc2)cc1OC,n,n,n,n,33
CC(=O)O/N=C/c1c(N2CCOCC2)n(C)c2ccccc12,62,x,n,x,x
COc1ccc(C(CNC(=O)C(C)(C)Oc2ccc(Cl)cc2)N2CCCCC2)cc1 (stereo not drawn),n,n,n,n,86
CC(=O)c1ccc2c(c1)C1C=CCC1C(c1ccncc1)N2 (stereo not drawn),86.4,n,n,n,n
CC(C)CCOP(=O)(c1ccc(N(C)C)cc1)C(O)c1ccccc1F (stereo not drawn),n,n,n,x,x
CCN(CC)S(=O)(=O)c1ccc(N2CCc3ccccc3C2)nc1,n,34,n,n,n
O=C(NCc1ccccc1)c1cc(-c2cccs2)on1,n,x,n,x,x
CCN(C(=O)c1cc2c(s1)-c1ccccc1OC2)c1cccc(C(F)(F)F)c1,x,n,x,n,x
Cc1ccc(NC(=O)COC(=O)c2cccc3c2C(=O)c2ccccc2C3=O)c(C)c1,56,n,n,n,n
SMILES,D2 PAM-1,D2 PAM-2,D2 ag-1,D2 ag-2,D2 antag
CCOc1ccc(NC(=O)CCCc2nc(-c3cccc(OC)c3)no2)cc1,x,n,x,n,x
CCC1CCCCN1S(=O)(=O)c1cc(C(=O)Nc2ccc(C)c(F)c2)ccc1F (stereo not drawn),x,n,x,x,x
CN1C2CCC1CC(OC(c1ccccc1)c1ccccc1)C2 (stereo not drawn),n,n,n,n,36.2
Cc1cccc(-c2nc3scc(CCNS(=O)(=O)c4ccc(F)c(C(F)(F)F)c4)n3n2)c1,x,n,x,n,x
COc1cc(C(=O)N(Cc2cccnc2)Cc2cc3cc4c(cc3[nH]c2=O)OCCO4)cc(OC)c1OC,n,n,n,n,37
CC(=O)c1ccccc1OCC(O)CN1CCN(CCN2C(=O)c3cccc4cccc(c34)C2=O)CC1 (stereo not drawn),n,n,n,n,36.3
FC(F)(F)c1ccnc(N2CCN(Cc3cnc(-c4ccccc4)[nH]3)CC2)c1,n,n,n,n,89.5
COc1cccc(C2CC(c3ccc(Cl)cc3Cl)n3nc(N)nc3N2)c1 (stereo not drawn),n,n,n,n,n
CCCN1CCC2(CC1)NC(C(=O)O)Cc1c2[nH]c2ccccc12 (stereo not drawn),n,n,n,n,n
COc1ccc(OC)c(CN2CCCCCC2)c1,n,n,n,n,n
COc1ccc(NC2=C(C(C)=O)C(c3ccc(OC)cc3)C(C(C)=O)C(C)(O)C2)cc1 (stereo not drawn),n,n,n,n,n
O=C(C1COc2ccccc2O1)N1CCCCC1 (stereo not drawn),n,n,n,n,51
Cn1c(=O)c2sccc2n2c(CCCC(=O)Nc3ccc(F)cc3F)nnc12,n,32,n,n,n
COc1ccc(C(=O)Oc2cc(N)n(S(=O)(=O)c3ccc(C)cc3)n2)cc1,n,n,n,n,38
CC1(C)C(=S)N(Cc2ccccc2)c2ccccc21,62.5,n,n,n,n
CCOC(=O)c1ccc(N2CCN(c3ccccc3OC)CC2)c(NC(=O)Nc2ccc(CC)cc2)c1,x,n,x,n,x
Cc1ccc(Cl)cc1-n1ncc2c(NCCC3=CCCCC3)ncnc21,x,n,x,n,x
COC(=O)c1cc(NC(=O)CN(c2ccccc2OC)S(=O)(=O)c2ccccc2)ccc1Cl,n,n,n,n,36
COc1cccc(-c2nc(CS(=O)(=O)CC(=O)NCc3ccc(C)cc3)c(C)o2)c1,x,n,x,n,x
CCOc1ccc(CCNC(=O)Cc2ccc(NC(=O)N3CCSc4ncccc43)cc2)cc1,x,n,x,n,x
Cc1ccc(CN2CCN(/N=C/c3cccn3C)CC2)c(C)c1,n,n,n,n,51
Nc1c2c(nc3c1CCC3)CCCC2,x,n,x,n,30.7
CCCc1ccc(OCc2ccc(C(=O)N3CCSCC3)o2)cc1,n,n,n,n,39
Cc1cccc(NC(=O)c2c(C)nc3ccccn23)c1,n,n,n,n,40.1
COc1ccc(-n2c(=S)[nH]c3sc(-c4ccccc4)cc3c2=O)c(OC)c1,n,n,n,n,n
SMILES,D2 PAM-1,D2 PAM-2,D2 ag-1,D2 ag-2,D2 antag
N#C/C(C(N)=O)=c1/ccc2c(c1)N1C3=C(CCCC3)CC3CCCCC31N=2 (stereo not drawn),n,n,n,n,n
CCc1ccc2ncc(S(=O)(=O)c3ccc(Cl)cc3)c(N3CCN(CC)CC3)c2c1,x,n,x,n,x
O=C(OCn1nnc2ccccc2c1=O)C1CCN(S(=O)(=O)c2cccs2)CC1,n,73.9,n,n,n
COc1ccc(OC)c(CN2CCN(Cc3cccc4ccccc34)CC2)c1,n,n,n,n,71
CC1=C(C)CC(C(=O)NCCc2ccccc2)C(C(=O)O)C1 (stereo not drawn),n,n,n,n,n
CCC(NC(=O)C1CCC1)c1ccc(C)cc1 (stereo not drawn),n,n,n,n,37
Cc1cccc2sc(NC(=O)C3CCN(S(=O)(=O)c4cc([N+](=O)[O-])ccc4Cl)CC3)nc12,64.2,n,u,x,x
CCOC(=O)C1(CCc2ccccc2)CCN(Cc2ccc(OC)cc2)CC1,n,n,n,n,n
CC(=O)Nc1nonc1-c1nc2ccccc2n1C,n,n,n,n,n
Clc1ccccc1OCCSc1nnc(-c2cccs2)o1,x,n,x,n,x
COc1ccc(C(=O)Nc2ccccc2C(=O)NC2CC2)c(OC)c1OC,n,x,n,x,x

# Screens from PubChem.
